Measurements published in PubChem BioAssay AID652054 (National Center for Advancing Translational Sciences (NCATS), 2013).
About 9,100 (2.5%) of roughly 360,000 compounds were called active. Inconclusive results (about 4%) are left out. Shown is part of a subset that was picked to be rich in actives. Values without a mark were called inactive. Cut-off read from the data, not from the text of the source: active = max response below about -50%; inconclusive = no clear call, values can overlap the other calls; inactive = above that.

Target: D(3) dopamine receptor (Homo sapiens) (UniProt P35462)
Experiment: qHTS of D3 Dopamine Receptor Antagonist: qHTS
Conditions: D3R cells, DiscoveRx beta-arrestin luminescence, antagonist mode; hits give low values
In short: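 Cells expressing the human receptor were seeded at 1500 cells/well, incubated overnight at 37 degrees C in 5% CO2, then exposed to library compounds with dopamine controls for 90 minutes at 37 degrees C before luminescent detection.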
% is set by controls: 0 for no effect and ±100 for the full control effect.

Sequence of D(3) dopamine receptor (Homo sapiens) (P35462 whole entry, looked up): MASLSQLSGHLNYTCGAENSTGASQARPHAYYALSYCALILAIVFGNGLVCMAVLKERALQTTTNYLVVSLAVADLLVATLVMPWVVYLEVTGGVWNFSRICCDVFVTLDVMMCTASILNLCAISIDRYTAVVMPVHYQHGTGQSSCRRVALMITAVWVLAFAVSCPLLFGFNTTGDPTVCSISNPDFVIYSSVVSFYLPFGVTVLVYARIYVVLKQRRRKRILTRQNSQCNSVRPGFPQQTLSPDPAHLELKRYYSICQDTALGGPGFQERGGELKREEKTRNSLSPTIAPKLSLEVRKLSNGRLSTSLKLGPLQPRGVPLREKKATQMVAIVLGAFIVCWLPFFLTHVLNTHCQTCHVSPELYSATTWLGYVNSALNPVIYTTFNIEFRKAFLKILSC

Row | SMILES | max response, negative = inhibition
1 | CNC[C@H]1OCc2cnnn2CCCC(=O)N([C@H](C)CO)C[C@@H]1C | 11.4%
2 | CC1(C(=O)NS(=O)(=O)Cc2cccc(Cl)c2)CCN1C(=O)Cc1ccc(Cl)cc1Cl (stereo not given) | 5.64%
3 | O=C(Nc1ccccc1)O/N=C1/CCCc2occc21 | -1.95%
4 | CC(=O)Nc1ccc(N2C(=O)C3C4C=CC(CC4)C3C2=O)cc1 (stereo not given) | 3.35%
5 | CCOC(=O)C1CCN(S(=O)(=O)c2cc(F)ccc2OC)CC1 | 2.14%
6 | S=C(NN=C1CCN(Cc2ccccc2)CC1)NC1CCCCC1 | -1.61%
7 | CC(=O)C1=CCC(c2ccccc2)N(S(=O)(=O)c2ccc(C)cc2)C1 (stereo not given) | 0%
8 | Cc1ccc(C)c(N2CCN(S(=O)(=O)c3ccc4c(c3)oc(=O)n4C)CC2)c1 | 19.9%
9 | O=C(NCc1ccccc1)C(c1ccc(F)cc1)N1CCN(C(=O)C2CCCO2)CC1 (stereo not given) | 29.8%
10 | O=C(CO/N=C/c1ccccc1O)NNC(=O)c1ccccc1Cl | -53.5% (active)
11 | Cc1c(C(=O)NCC(c2ccco2)N2CCCC2)oc2ccc(Cl)cc12 (stereo not given) | -65.1% (active)
12 | COC(=O)c1nc(NC(=O)c2ccccc2)n[nH]1 | 24.5%
13 | CN1CCN(c2ccc([N+](=O)[O-])c(Sc3nc4ccccc4[nH]3)c2)CC1 | -91.8% (active)
14 | COC(=O)[C@]12CCCCC=C1N(Cc1ccc3c(c1)OCO3)C(=O)[C@H](CC(=O)N1CCOCC1)C2 | 6.26%
15 | c1ccc(-n2nnnc2NC2CCCCCC2)cc1 | -9.29%
16 | COc1ccc2c(-c3ccccc3)cc(SCC(=O)N(C)C3CCS(=O)(=O)C3)nc2c1 (stereo not given) | 0.687%
17 | Cn1c(C(=O)N2CCC(C(N)=O)CC2)cc2c(=O)n(C)c3ccccc3c21 | 0%
18 | CCc1cc(C(=O)c2ccc(OC)cc2)c(NC(=O)CN2CCN(C)CC2)s1 | -7.92%
19 | Cc1ccc([C@H]2N[C@]3(CCCN(CC4CCCCC4)C3=O)[C@H]3C(=O)N(Cc4ccccc4)C(=O)[C@@H]23)cc1 | 0.653%
20 | c1ccc2cc3[nH]c(CN4CCCCC4)nc3cc2c1 | -50.3% (active)

Row | SMILES | max response, negative = inhibition
21 | O=C1NC[C@H](Cc2ccc(O)cc2)N(C[C@@H]2CCCN2C[C@H](Cc2ccccc2)N2C[C@H](Cc3ccccc3)N(CC3CCCCC3)C(=O)C2=O)C1=O | 8.41%
22 | Cc1ccc(Sc2cc(C(=O)c3ccccc3C(=O)O)ccc2[N+](=O)[O-])cc1 | -21.4%
23 | CC1(C(=O)NCc2ccccc2)CN(S(C)(=O)=O)CC(=O)N1CC(F)(F)F (stereo not given) | 17.5%
24 | Cc1cc(Br)cn2c(Cc3ccccc3C(F)(F)F)c(C3CCCCC3)nc12 | -18.2%
25 | Cc1ccc(S(=O)(=O)N(CCCN(C)C)Cc2ccc3c(c2)OCO3)cc1 | -51.8% (active)
26 | CCOc1ccc(CCN2C(=S)N([C@@H](CC(C)C)CN3CCC[C@@H]3CN3C(=S)NC[C@@H]3Cc3ccc(O)cc3)C[C@@H]2CC(C)C)cc1 | 21.8%
27 | CC1CCc2sc(C(=O)NCC(c3ccco3)N3CCCCC3)cc2C1 (stereo not given) | -82.1% (active)
28 | CCOc1ccc(CCNC(=O)COC(=O)c2ccc(C)c(S(=O)(=O)N3CCOCC3)c2)cc1OCC | -5.11%
29 | COC(=O)C(Cc1c[nH]c2ccccc12)NC(=O)CCNC(=O)c1ccco1 (stereo not given) | 40%
30 | CCc1nc2ccc(C(=O)Nc3ccc(OC)c(OC)c3)cn2c1N(C)C(=O)c1cccc(OC)c1 | -28%
31 | C=C(C)C(=O)O[C@H]1C/C(C)=C\C(=O)/C=C(\C)[C@H](O)[C@@H]2OC(=O)C(=C)[C@@H]21 | -61.4% (active)
32 | Nc1nc(CSc2nnnn2-c2ccccc2)nc(Nc2ccccc2)n1 | 16%
33 | O=C1NC(O)CCN1C1CC(O)C(CO)O1 (stereo not given) | 11%
34 | CC1=C(C(=O)N2CCOCC2)CC(CC(=O)NCC2CCCCC2)C(=O)N1Cc1ccc(F)cc1 (stereo not given) | -11.1%
35 | COc1cc(OC)cc(C2=Cc3ccccc3C(CC(=O)c3ccco3)N2c2ccc(-c3cnc(OC)nc3)cc2)c1 (stereo not given) | 41.4%
36 | COc1ccc(C(C)C)cc1-c1ccc2nncn2c1 | -20%
37 | C[C@@H]1CN([C@H](C)CO)C(=O)CCCn2nncc2CO[C@@H]1CN(C)S(=O)(=O)c1cccc(C#N)c1 | -18.1%
38 | Cn1c(=O)[nH]c(=O)c2c1nc(N1CCN(C(c3ccccc3)c3ccccc3)CC1)n2CCO | 6.48%
39 | Cc1ccc(S(=O)(=O)n2nc(OC(=O)C(C)(C)C)cc2N)cc1 | -4.07%
40 | CC(C)Nc1ncnc2c1ncn2[C@H]1CN(Cc2ccncc2)C[C@@H](CO)O1 | 4.5%

Row | SMILES | max response, negative = inhibition
41 | COCc1cc(C)nc2sc(C(=O)NC3CCCCC3)c(N)c12 | -50.5% (active)
42 | O=C(Nc1ccc(Sc2ccc(Br)cc2)cc1)c1ccco1 | 17.2%
43 | CCCNC(=O)c1cc(C2CCCCN2C(=O)OC)on1 (stereo not given) | 0%
44 | O=C(Nc1ccc(Cl)cc1)c1csc([C@@H]2O[C@H](CO)[C@H](O)[C@H](O)[C@H]2O)n1 | -15.5%
45 | O=C(N1CCOCC1)N1CCOCC1 | -50.3% (active)
46 | CCc1nc2ccc(C(=O)Nc3cc(-c4ccccc4)ccc3OC)cn2c1N(CC)CC(=O)N(C)C | -16.4%
47 | CCCOc1ccc(F)cc1-c1cc(C(=O)Nc2ccc(F)cc2)[nH]n1 | 12.6%
48 | Nc1[nH]c(C(=O)c2ccccc2)c(-c2ccc(Br)cc2)c1C(=O)NC1CC1 | 6.89%
49 | CCc1nc2ccc(C(=O)NC3CCN(Cc4ccccc4)CC3)cn2c1N(C)CCN1CCOCC1 | 14%
50 | O=c1[nH][nH]c(C(F)(F)F)c1C=NCc1ccccc1Cl | -70.6% (active)
51 | CCCCn1nnnc1C(c1ccccc1)N1CCN(c2ccccc2OC)CC1 (stereo not given) | -12.3%
52 | COC(=O)[C@]12CCCCC=C1N(Cc1ccco1)C(=O)[C@H](CC(=O)NCCCCc1ccccc1)C2 | -9.24%
53 | COCCCNCCOCCOc1ccc(Cl)cc1Br | -97.1% (active)
54 | Cc1cccc(CN2CCN(C3CN(Cc4cn(Cc5ccccc5F)nn4)S(=O)(=O)C3)CC2)c1 (stereo not given) | 6.92%
55 | CCOc1ccc(CCN2C(=S)N([C@@H](CC(C)C)CN3CCC[C@@H]3CN3C(=S)NC[C@@H]3Cc3ccc(O)cc3)C[C@@H]2Cc2ccc(O)cc2)cc1 | 1.51%
56 | OC[C@@H]1CN(Cc2ccc3c(c2)OCO3)C[C@H](n2cnc3c(NCc4ccco4)ncnc32)O1 | -5.45%
57 | CN(Cc1cn(Cc2ccc(C(F)(F)F)cc2)nn1)C1CN(Cc2cn(Cc3ccc(C(F)(F)F)cc3)nn2)S(=O)(=O)C1 (stereo not given) | 0%
58 | Cc1ccc(SC(CC(=O)c2ccc(C(C)(C)C)cc2)C(=O)O)cc1 (stereo not given) | -80.7% (active)
59 | OC(COc1ccccc1)CN1CCN(c2cccc(Cl)c2)CC1 (stereo not given) | -51.8% (active)
60 | COc1ccc(C(=O)NCCNc2ccc([N+](=O)[O-])cn2)cc1 | -27.5%
